Experimental data taken from a collection of fitness landscapes (doi:10.1126/science.1257360).
In all, about 140,000 sequences were measured (“enrichment ratio after two sorts for PhoP signalling”: median about 0, highest 2% from about 11 on). The list comes from a sample in which the highest values are over-represented; it also holds similar and randomly drawn sequences.

B1: PhoQ; a variant is named by its letters at X, in order, P23837 (parent)
chain: MKKLLRLFFPLSLRVRFLLATAAVVLVLSLAYGMVALIGYSVSFDKTTFRLLRGESNLFYTLAKWENNKLHVELPENIDKQSPTMTLIYDENGQLLWAQRDVPWLMKMIQPDWLKSNGFHEIEADVNDTSLLLSGDHSIQQQLQEVREDDDDAEMTHSVAVNVYPATSRMPKLTIVVVDTIPVELKSSYMVWSWFIYVLSANLLLVIPLLWVAAWWSLRPIEALAKEVRELEEHNRELLNPATTRELTSLVRNLNRLLKSERERYDKYRTTLTDLTHSLKTPLXXLQXXLRSLRSEKMSVSDAEPVMLEQISRISQQIGYYLHRASMRGGTLLSRELHPVAPLLDNLTSALNKVYQRKGVNISLDISPEISFVGEQNDFVEVMGNVLDNACKYCLEFVEISARQTDEHLYIVVEDDGPGIPLSKREVIFDRGQRVDTLRPGQGVGLAVAREITEQYEGKIVAGESMLGGARMEVIFGRQHSAPKDE

Variants of: B1
Experiment: enrichment ratio after two sorts for PhoP signalling (ratio (wild type AVST 3.29)); higher = more functional
Settings: with PhoP (E. coli)

| Variant | enrichment ratio |
| --- | --- |
| TSMW | ≤ 0.25 |
| TSMV | 19.3 |
| TSMI | 23 |
| FSMV | 9.33 |
| KSMV | ≤ 0.25 |
| KSMI | ≤ 0.25 |
| RCKQ | ≤ 0.25 |
| VMWK | ≤ 0.25 |
| AQIM | 2.44 |
| MGFA | 3.62 |
| MLWC | ≤ 0.25 |
| MGNS | ≤ 0.25 |
| MGDY | ≤ 0.25 |
| MGFC | 14.4 |
| MGWC | 32.1 |
| MGFS | 2.82 |
| MGLC | 19.1 |
| QRLC | ≤ 0.25 |
| IHNL | ≤ 0.25 |
| VPHV | ≤ 0.25 |
| QVMI | ≤ 0.25 |
| QDPG | ≤ 0.25 |
| LMRT | ≤ 0.25 |
| HNWM | ≤ 0.25 |

| Variant | enrichment ratio |
| --- | --- |
| TLAN | 12.5 |
| SSAN | 12.6 |
| PLAN | ≤ 0.25 |
| VLAN | ≤ 0.25 |
| SIAN | 22.8 |
| SRAN | ≤ 0.25 |
| SLAN | 13.8 |
| KSAN | ≤ 0.25 |
| SFAN | ≤ 0.25 |
| SIWN | 4.21 |
| NSAN | ≤ 0.25 |
| KYAN | ≤ 0.25 |
| AYNP | ≤ 0.25 |
| MNQS | ≤ 0.25 |
| QHYQ | ≤ 0.25 |
| SAQN | ≤ 0.25 |
| SAAN | 11.7 |
| KQAN | ≤ 0.25 |
| IPYG | ≤ 0.25 |
| MDSP | 1.12 |
| NDLM | ≤ 0.25 |
| YTWF | ≤ 0.25 |
| MPWY | ≤ 0.25 |
| MMWF | ≤ 0.25 |

| Variant | enrichment ratio |
| --- | --- |
| TTWY | 14 |
| MTWF | 11.8 |
| MTWY | 21.6 |
| YTWY | ≤ 0.25 |
| MTWI | 10.2 |
| LTWY | 2.54 |
| REII | ≤ 0.25 |
| QNIY | ≤ 0.25 |
| RKGF | ≤ 0.25 |
| RLAG | ≤ 0.25 |
| LLSD | ≤ 0.25 |
| KHVD | ≤ 0.25 |
| WVTG | ≤ 0.25 |
| WRYK | ≤ 0.25 |
| DWAR | ≤ 0.25 |
| DQSP | ≤ 0.25 |
| HHVS | ≤ 0.25 |
| HLFA | ≤ 0.25 |
| WIAG | ≤ 0.25 |
| AKAG | ≤ 0.25 |
| TIFG | ≤ 0.25 |
| AIAG | 12.5 |
| KKAG | ≤ 0.25 |
| TIAG | 21.3 |

| Variant | enrichment ratio |
| --- | --- |
| EQNT | ≤ 0.25 |
| MHNT | ≤ 0.25 |
| ITTY | ≤ 0.25 |
| FVHV | 12.9 |
| NVHV | ≤ 0.25 |
| TTHV | 14.6 |
| STQV | 2.63 |
| TTPV | ≤ 0.25 |
| FSHV | ≤ 0.25 |
| YTQV | ≤ 0.25 |
| YTHV | ≤ 0.25 |
| TTMV | 28.9 |
| FDHV | ≤ 0.25 |
| TTQV | 16.2 |
| TTIV | 0.549 |
| SKAG | ≤ 0.25 |
| TMDC | ≤ 0.25 |
| CSSV | 0.253 |
| LKSK | ≤ 0.25 |
| QYAS | ≤ 0.25 |
| DYQS | ≤ 0.25 |
| HVFV | ≤ 0.25 |
| VSIQ | ≤ 0.25 |
| TGHV | 16.1 |

| Variant | enrichment ratio |
| --- | --- |
| GGHV | ≤ 0.25 |
| RGHV | ≤ 0.25 |
| YHQM | ≤ 0.25 |
| DRRP | ≤ 0.25 |
| AKSC | 23.2 |
| TKSC | 5.09 |
| ADSC | ≤ 0.25 |
| ANSC | 11.9 |
| ANSK | ≤ 0.25 |
| ARSC | ≤ 0.25 |
| VIHS | ≤ 0.25 |
| QISE | ≤ 0.25 |
| IIPR | ≤ 0.25 |
| TIIG | ≤ 0.25 |
| QQWT | ≤ 0.25 |
| MEWT | 34.7 |
| QIWT | 20.8 |
| TPWT | ≤ 0.25 |
| MPWT | ≤ 0.25 |
| MMWT | ≤ 0.25 |
| MKWT | ≤ 0.25 |
| TSWT | 13.4 |
| LCWT | ≤ 0.25 |
| QEWT | 11.3 |

| Variant | enrichment ratio |
| --- | --- |
| QRWT | ≤ 0.25 |
| QLWT | ≤ 0.25 |
| LESG | ≤ 0.25 |
| KRHA | ≤ 0.25 |
| DVYV | ≤ 0.25 |
| SDAE | ≤ 0.25 |
| YELP | ≤ 0.25 |
| EIRK | ≤ 0.25 |
| ESAA | ≤ 0.25 |
| EVKR | ≤ 0.25 |
| KHRA | ≤ 0.25 |
| IFHG | ≤ 0.25 |
| MCIH | ≤ 0.25 |
| MRWT | ≤ 0.25 |
| KEWT | ≤ 0.25 |
| VRWT | ≤ 0.25 |
| DMWT | ≤ 0.25 |
| ITWT | ≤ 0.25 |
| FFWT | ≤ 0.25 |
| YTWT | ≤ 0.25 |
| NEWT | 32 |
| MQWT | 21.2 |
| QGWT | 36 |
| TTWT | 15 |

| Variant | enrichment ratio |
| --- | --- |
| FQWT | ≤ 0.25 |
| NKIQ | ≤ 0.25 |
| ENRF | ≤ 0.25 |
| PLPI | ≤ 0.25 |
| WSFP | ≤ 0.25 |
| YDQD | ≤ 0.25 |
| VCTS | ≤ 0.25 |
| WTPD | ≤ 0.25 |
| SKDW | ≤ 0.25 |
| EAPV | ≤ 0.25 |
| PSRQ | ≤ 0.25 |
| MGCC | ≤ 0.25 |
| VYFN | ≤ 0.25 |
| VGPY | ≤ 0.25 |
| LCTR | ≤ 0.25 |
| RLWT | ≤ 0.25 |
| HPWT | ≤ 0.25 |
| LRWT | ≤ 0.25 |
| TDWT | 25.1 |
| SPWT | ≤ 0.25 |
| KSWT | ≤ 0.25 |
| SLWT | ≤ 0.25 |
| SEWT | 13.2 |
| LLWT | ≤ 0.25 |

| Variant | enrichment ratio |
| --- | --- |
| LEWT | 12.5 |
| ADWT | ≤ 0.25 |
| TEWT | 12.8 |
| MNIK | ≤ 0.25 |
| LKPQ | ≤ 0.25 |
| MYHS | ≤ 0.25 |
| LAEQ | ≤ 0.25 |
| KQHW | ≤ 0.25 |
| LWPI | ≤ 0.25 |
| IYVA | ≤ 0.25 |
| RPSC | ≤ 0.25 |
| GEHV | ≤ 0.25 |
| YVEW | ≤ 0.25 |
| RVGM | ≤ 0.25 |
| TISL | 19.4 |
| TLSL | 15.8 |
| GDSL | ≤ 0.25 |
| WISL | ≤ 0.25 |
| NGSL | ≤ 0.25 |
| VLSL | 0.415 |
| GLSK | ≤ 0.25 |
| TGSL | 16.8 |
| SLSL | 10.7 |
| NISL | 0.771 |

| Variant | enrichment ratio |
| --- | --- |
| GLSL | 11.5 |
| GGSL | 3.4 |
| WCCL | ≤ 0.25 |
| HISH | ≤ 0.25 |
| VTMH | ≤ 0.25 |
| AIRA | ≤ 0.25 |
| TVSY | 10.4 |
| MVVG | ≤ 0.25 |
| YGHF | ≤ 0.25 |
| TASL | 15.1 |
| SGSL | 11.8 |
| KASL | ≤ 0.25 |
| SPSL | ≤ 0.25 |
| NVSL | ≤ 0.25 |
| TVSL | 14.4 |
| NASL | ≤ 0.25 |
| YWEI | ≤ 0.25 |
| PCWT | ≤ 0.25 |
| HICM | ≤ 0.25 |
| DTPM | ≤ 0.25 |
| FGCQ | 13.2 |
| FGCS | ≤ 0.25 |
| NGCQ | ≤ 0.25 |
| TGCQ | 13.9 |

| Variant | enrichment ratio |
| --- | --- |
| GECI | 7.86 |
| STCQ | 15.3 |
| SQCQ | 3.73 |
| SPCQ | ≤ 0.25 |
| GECS | 7.23 |
| FGCI | 7.38 |
| GECQ | 17 |
| RGCQ | ≤ 0.25 |
| WIRR | ≤ 0.25 |
| DKPL | ≤ 0.25 |
| LNCS | ≤ 0.25 |
| HHGV | ≤ 0.25 |
| NSRQ | ≤ 0.25 |
| LTKK | ≤ 0.25 |
| ARTW | ≤ 0.25 |
| SHKM | ≤ 0.25 |
| ACGT | 4.5 |
| HFGF | ≤ 0.25 |
| MLHA | ≤ 0.25 |
| ITCQ | ≤ 0.25 |
| GTCQ | 13.4 |
| GECL | 5.03 |
| YTCQ | 1.7 |
| GNHP | ≤ 0.25 |

| Variant | enrichment ratio |
| --- | --- |
| GECA | 1.47 |
| GICQ | 10.3 |
| MTCQ | ≤ 0.25 |
| GECV | 16.3 |
| TTCQ | 18.9 |
| GNCQ | 12.1 |
| DTCQ | ≤ 0.25 |
| MPVD | ≤ 0.25 |
| LRSS | ≤ 0.25 |
| QFGG | ≤ 0.25 |
| YYIN | ≤ 0.25 |
| IIQY | ≤ 0.25 |
| NRIW | ≤ 0.25 |
| HQPD | ≤ 0.25 |
| YMHI | ≤ 0.25 |
| FYKD | ≤ 0.25 |
| HRDN | ≤ 0.25 |
| QQHS | ≤ 0.25 |
| YSME | 1.23 |
| MDWD | ≤ 0.25 |
| FRMF | ≤ 0.25 |
| NICQ | ≤ 0.25 |
| GHCQ | ≤ 0.25 |
| GGCQ | 13.2 |

| Variant | enrichment ratio |
| --- | --- |
| LNMQ | ≤ 0.25 |
| NCQG | ≤ 0.25 |
| YACN | ≤ 0.25 |
| TALQ | 15.2 |
| TADK | ≤ 0.25 |
| TACN | 13 |
| NALL | 5.99 |
| KALQ | ≤ 0.25 |
| NALQ | ≤ 0.25 |
| TALL | 12 |
| IALI | 9.02 |
| TALI | 18.1 |
| NWCN | ≤ 0.25 |
| KALL | ≤ 0.25 |
| PICT | ≤ 0.25 |
| DTQQ | ≤ 0.25 |
| VDFR | ≤ 0.25 |
| SNNF | 6.15 |
| GFIP | ≤ 0.25 |
| GLMF | 1.04 |
| FESF | ≤ 0.25 |
| AAEK | ≤ 0.25 |
| QIFT | ≤ 0.25 |
| TALT | 9.61 |

| Variant | enrichment ratio |
| --- | --- |
| TAQN | ≤ 0.25 |
| TALN | 18.9 |
| IALC | 1.46 |
| EALN | ≤ 0.25 |
| TALS | 10.9 |
| KALC | ≤ 0.25 |
| TALC | 20.9 |
| TALA | 13.8 |
| MHGF | ≤ 0.25 |
| YMMK | ≤ 0.25 |
| QQSN | ≤ 0.25 |
| NNFF | ≤ 0.25 |
| VDVG | ≤ 0.25 |
| FFRS | ≤ 0.25 |
| FHDF | ≤ 0.25 |
| MQYS | 6.75 |
| QTFE | ≤ 0.25 |
| SEKM | ≤ 0.25 |
